Out of some 53,000 sequences screened, about 3,700 (7%) were called active. Shown is part of a subset that was picked to be rich in actives. Unmarked numbers belong to inactive results.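 The calls were made as follows: active = gene knockdowns whose robust z-score for IL-1 alpha signal is at least 2 or at most -2, so actives lie on both sides; inactive = the rest.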
Assay: Components of the Cytosolic LPS Sensing Pathway: Gene Identification via Genome-wide siRNA Screen;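 also: robust z of the log signal after scaling to non-targeting control siRNA wells of the plate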
Details: RAW264.7 macrophages, IL-1a HTRF, actives lie on both sides, screened at 100 nM (by protocol), cells primed 5 h with Pam3CSK4 first
How it was run: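 Read-out: IL-1a HTRF on supernatant, divided by plate negative-control median ×100, log-transformed and converted to robust z-score. Cells were RAW264.7 given 100 nM siRNA, Pam3CSK4-primed 5 hours, then LipidA-transfected 24 hour.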

| Sequence | z-score |
| --- | --- |
| GGAGGUCAUCAACGUGCUATT against Nucb1 | -0.339 |
| CAAAAAUAUCUACAGAGUCTT against Olfr494 | 0.207 |
| GGCUCAAUAAUGUUUUCAATT against Smpd3 | 3.18 (active) |
| GGCAUGGAAUAUGAUGUUATT against Nlrp9b | -1.72 |
| GGUAAACAUGAUGUCCCUCTT against A630038E17Rik | 0.0317 |
| GGUAGUGCCAUAAUUUCUGTT against Nipal2 | -0.782 |
| GGAACAGGUGAUCCGCUACTT against Lzts2 | 1.26 |
| GGCUCAGAUUUUGUGAUUCTT against Olfr894 | -1.44 |
| CCAUUGUGUGGUACUUAAATT against Mrm3 | 0.448 |
| GGAAAAAAUUAAAGAGCACTT against Gmcl1 | 2.15 (active) |
| GGCAGACAACUUCUACCAATT against Crim1 | 2.52 (active) |
| GGAACUAUAUACGAUGAUGTT against Usp8 | -0.316 |
| CCUACUGGAAAAGAUAAUUTT against Stfa1 | 1.82 |
| CGACCAUUCCUUUGAGUUATT against Atl1 | 3.09 (active) |
| GGAGAAAUAACUGAAAUUCTT against Klhl13 | -0.816 |
| GCGAGAUUGGUGCAAAACUTT against Grem1 | -1.43 |
| GGAGUUUGUUAAUUUCGCATT against Rundc3a | 0.612 |
| GGACAUCAUGGACCUGAAGTT against Bmerb1 | -0.582 |
| GGAUCAGGAAGGAUUCGGATT against Zfp84 | -1.01 |
| CCUGUCCUGAUGGUGAAACTT against Serpinb3c | 0.619 |
| GGGACCAGAACCACAAACATT against Ghsr | -1.62 |
| GGAGAGAUGUUUAUGAAUATT against Slc6a14 | -0.429 |
| CGUAUAUCCGGUCAGAAGATT against Cnot4 | 0.634 |
| CCUACUCAAGAAGCUCAGUTT against Hpse | -2.47 (active) |
| GGUCUUCAGACCAGAAACATT against Hsd3b2 | -3.19 (active) |
| GGUUGUUGGUCUUCUGUGATT against Nme3 | -1.27 |
| CGAACAGAAACAGUUAUUATT against Gbp2 | 1.01 |
| CGCUAUGGUUUCUCAGCUUTT against Myh4 | -0.02 |
| GGACUGUGGCACAGAGAAATT against Hgfac | -0.116 |
| GGAGGUAUUAUCUGAAUUGTT against Utp14a | 1.17 |
